Experimental data reported in ChEMBL document CHEMBL3433997, “St. Jude Leishmania screening dataset” (2016).

Tests used:
Type in all cases: functional
[1] = biological target: Solute carrier family 2, facilitated glucose transporter member 1 (Homo sapiens) (UniProt P11166); assay: ST_JUDE_LEISH: Cytotoxicity at 2uM final concentration against transgenic Leishmania Mexicana promastigotes LmGLUT1 that are glucose transport deficient and complemented with the human glucose transporter GLUT1. Activity is measured by DNA content using SYBR green in vitro
[2] = biological target: Hexose transporter 1 (Plasmodium falciparum) (UniProt O97467); assay: ST_JUDE_LEISH: Cytotoxicity at 2uM final concentration against transgenic Leishmania Mexicana promastigotes LmPfHT that are glucose transport deficient and complemented with the Plasmodium falciparum hexose transporter. Activity is measured by DNA content using SYBR green in vitro
[3] = biological target: Glucose transporter (Leishmania mexicana) (UniProt O61059); assay: ST_JUDE_LEISH: Cytotoxicity at 2uM final concentration against transgenic Leishmania Mexicana promastigotes LmGT2 that are glucose transport deficient and complemented with the L. Mexicana glucose transporter 2. Activity is measured by DNA content using SYBR green in vitro

Chain of Solute carrier family 2, facilitated glucose transporter member 1 (Homo sapiens) (P11166 whole entry): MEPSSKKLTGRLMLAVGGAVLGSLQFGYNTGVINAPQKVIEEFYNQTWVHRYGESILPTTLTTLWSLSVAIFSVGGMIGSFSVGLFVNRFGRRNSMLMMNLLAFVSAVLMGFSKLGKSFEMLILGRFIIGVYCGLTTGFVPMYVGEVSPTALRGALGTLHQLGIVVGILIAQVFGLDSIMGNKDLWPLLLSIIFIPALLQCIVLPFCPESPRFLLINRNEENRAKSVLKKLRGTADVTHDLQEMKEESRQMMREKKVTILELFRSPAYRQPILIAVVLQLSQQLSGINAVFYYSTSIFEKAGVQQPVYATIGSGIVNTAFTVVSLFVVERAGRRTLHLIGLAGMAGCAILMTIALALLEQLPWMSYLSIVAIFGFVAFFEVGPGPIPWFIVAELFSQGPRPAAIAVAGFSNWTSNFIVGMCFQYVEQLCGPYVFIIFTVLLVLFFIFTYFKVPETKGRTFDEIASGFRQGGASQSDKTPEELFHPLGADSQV

Compound	inhibition [1]	inhibition [2]	inhibition [3]
Cn1cc(CN2CCC(CCOC(c3ccccc3)c3ccccc3)CC2)cn1	12.3%	9.95%	5.33%
S=C(NCCc1ccc(Cl)cc1)N1CCC(CN2CCC(c3c[nH]c4ccccc34)CC2)CC1	3.04%	1.73%	1.67%
CN1C2CCC1c1cc(NC(=O)c3cc(-c4ccc(Cl)cc4)cs3)ccc12 (stereo not drawn)	8.89%	9.62%	8.52%
Cc1nc(C)c(-c2ccc(Oc3ccc(OC(F)(F)F)cc3)cc2)c(OC(=O)N(CCNC(C)C)C(C)C)c1Br	5.43%	8.45%	5.04%
Cc1c(C(=O)NC2CCC(CN3CCC(c4c[nH]c5ccccc45)CC3)CC2)cnn1-c1c(Cl)cc(Cl)cc1Cl (stereo not drawn)	1.64%	1.93%	-1.52%
O=C(CNC1CCCCC1)c1ccc(O)c(O)c1	75.2%	87.1%	77.4%
